Experimental data from a collection of fitness landscapes (doi:10.1016/j.celrep.2020.107928).
Over roughly 81,000 sequences, “one-hybrid fitness for binding NBS DNA” has its median near -0.1; the highest 2% begin near 0.36. The sample holds the highest values, similar sequences and a random draw of the others, so the mix is not that of the screen.

B1: Caulobacter ParB omega fusion; a variant is named by its letters at X, in order, B8GW30 (parent)
chain: MESVVVGEPGMSEGRRGLGRGLSALLGEVDAAPAQAPGEQLGGSREAPIEILQRNPDQPRRTFREEDLEDLSNSIREKGVLQPILVRPSPDTAGEYQIVAGERAWRAAQRAGLKTVPIMVRELDDLAVLEIGIIENVQRADLNVLEEALSYKVLMEKFERTQENIAQTIGKSXSHVANXMRLLXLPDEVQSYLVSGELTAXHARAIAAAADPVALAKQIIEGGLSVRETEALARKAPNLSAGKSKGGRPPRVKDTDTQALESDLSSVLGLDVSIDHRGSTGTLTITYATLEQLDDLCNRLTRGI

Variants of: B1
Assay: one-hybrid fitness for binding NBS DNA (the Noc-binding site; scaled: cognate 1, non-cognate 0); higher = stronger binding
Conditions: with NBS DNA site
In short: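 Fitness is the rescaled log change in variant-to-wild-type read ratio, measured by Illumina sequencing of plasmids before and after bacterial one-hybrid selection. The scale puts cognate at 1 and non-cognate at 0. Selection of Caulobacter ParB libraries, four specificity codons randomised, took place in E. coli USO with a HIS3 reporter, site 19 bp from the promoter, over 48 hours at 37°C on M9-minus-histidine with 0.1 mM IPTG and 5 mM 3-AT.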

Variant	one-hybrid fitness for binding NBS DNA
YEPF	≤ 0.2
HTTL	≤ 0.2
YPNR	≤ 0.2
EHEC	≤ 0.2
THMK	≤ 0.2
KSHR	≤ 0.2
KCHR	≤ 0.2
KCGR	≤ 0.2
KRQR	0.552
KCQR	≤ 0.2
KSWR	≤ 0.2
KRGR	0.557
KPWR	≤ 0.2
KRHR	0.616
KPGR	≤ 0.2
KRWR	0.578
DRQR	≤ 0.2
NSRQ	≤ 0.2
TYKN	≤ 0.2
HHDR	≤ 0.2
DNHG	≤ 0.2
KCSR	≤ 0.2
KCNR	0.223
NRSR	≤ 0.2
KRLR	0.456

Variant	one-hybrid fitness for binding NBS DNA
KRER	0.368
KSER	≤ 0.2
KCER	≤ 0.2
KRNR	0.661
KRDR	0.336
KRSR	0.561
DRLR	≤ 0.2
KCLR	≤ 0.2
IRGF	≤ 0.2
RLMT	0.335
QCPH	≤ 0.2
TMHT	≤ 0.2
KRRD	≤ 0.2
KRYR	0.545
KCYR	≤ 0.2
KRRK	0.319
KPYR	≤ 0.2
NRCR	≤ 0.2
KCIR	≤ 0.2
KRCR	0.55
KCCR	≤ 0.2
KRPR	0.239
KRRR	0.787
KRIR	0.378
GERG	≤ 0.2

Variant	one-hybrid fitness for binding NBS DNA
HQHR	≤ 0.2
VMTL	≤ 0.2
CRHA	≤ 0.2
HMKG	≤ 0.2
THLW	≤ 0.2
GMMA	≤ 0.2
QTYE	≤ 0.2
QSRE	0.22
QTVE	≤ 0.2
QRYE	0.207
QCKE	0.297
QRKE	0.368
QCRE	0.369
QTDE	≤ 0.2
QTRE	0.405
QRVE	≤ 0.2
QTKE	0.378
QPRE	≤ 0.2
DNPC	≤ 0.2
TLCS	≤ 0.2
AKQC	≤ 0.2
YPSA	≤ 0.2
VEHK	≤ 0.2
IPPG	≤ 0.2
NQDG	≤ 0.2

Variant	one-hybrid fitness for binding NBS DNA
HSKR	≤ 0.2
CSCG	≤ 0.2
RDNI	≤ 0.2
RVSR	0.439
RVSN	≤ 0.2
RVST	0.463
RVSC	≤ 0.2
RVSD	≤ 0.2
RVSS	0.39
RVSH	≤ 0.2
RVSP	≤ 0.2
RVSF	≤ 0.2
TKDA	≤ 0.2
NVIT	≤ 0.2
NCKE	≤ 0.2
GYMR	≤ 0.2
VACG	≤ 0.2
GAQH	≤ 0.2
LKVD	≤ 0.2
RKAN	≤ 0.2
RCFR	0.376
RPFR	≤ 0.2
RFFR	≤ 0.2
RKFR	0.443
RKFK	≤ 0.2

Variant	one-hybrid fitness for binding NBS DNA
RKAH	0.322
RKFQ	≤ 0.2
RKAR	0.597
PSEM	≤ 0.2
VQGT	≤ 0.2
EMAT	≤ 0.2
MADF	≤ 0.2
PISS	≤ 0.2
CTLV	≤ 0.2
YGYV	≤ 0.2
RTKQ	0.356
RTVK	≤ 0.2
RTVD	≤ 0.2
RTVT	0.393
RTKC	0.31
RTKT	0.724
EDMY	≤ 0.2
WWLN	≤ 0.2
RCEN	≤ 0.2
DHID	≤ 0.2
PMHC	≤ 0.2
TEPL	≤ 0.2
PAKT	≤ 0.2
PFVA	≤ 0.2
GVMR	≤ 0.2

Variant	one-hybrid fitness for binding NBS DNA
KQKT	0.222
QQVP	≤ 0.2
QQVT	0.393
QQKF	0.356
QQVN	≤ 0.2
QQKT	0.811
DFWV	≤ 0.2
PKQR	≤ 0.2
TNGR	≤ 0.2
DAAG	≤ 0.2
CWHR	≤ 0.2
QAGS	0.342
QTGT	0.64
QTGQ	0.27
QSGT	0.385
QTGY	0.312
QAGT	0.37
QLGS	0.322
QSGD	≤ 0.2
QSGN	≤ 0.2
QLGH	≤ 0.2
QLGT	0.369
QAGN	≤ 0.2
DRLC	≤ 0.2
AHIW	≤ 0.2

Variant	one-hybrid fitness for binding NBS DNA
CMMG	≤ 0.2
SQTP	≤ 0.2
CRSF	≤ 0.2
KPEL	≤ 0.2
QIGT	0.331
QHGT	0.385
QCGT	0.558
QHGS	0.343
QHGP	≤ 0.2
QPGT	≤ 0.2
LTNG	≤ 0.2
SHCL	≤ 0.2
DTQK	≤ 0.2
GMQY	≤ 0.2
SYPN	≤ 0.2
QRIH	0.335
QRPS	0.461
QRPD	≤ 0.2
QRIS	0.546
QRIN	≤ 0.2
QRPP	≤ 0.2
TLDA	≤ 0.2
VTHW	≤ 0.2
PTMM	≤ 0.2
REHM	≤ 0.2

Variant	one-hybrid fitness for binding NBS DNA
TEDC	≤ 0.2
MFLM	≤ 0.2
WPQL	≤ 0.2
QDTP	≤ 0.2
SAMV	≤ 0.2
RKWA	0.249
RCKA	0.423
RFKA	≤ 0.2
RTPA	≤ 0.2
RTVA	≤ 0.2
RKVA	≤ 0.2
RSKA	0.343
RPKA	≤ 0.2
RTKA	0.479
RRKA	0.712
RIKA	0.327
RKKA	0.514
VDGR	≤ 0.2
KWPI	≤ 0.2
RNIK	≤ 0.2
